Measurements as given in PubChem BioAssay (NCATS).
Values joined by “and” are separate entries in the source; they are usually repeats but may differ in a detail not shown here. Equal entries are not always repeated. Records with an inconclusive call do not appear. A call without a number means that no potency is given here. Active and inactive are the calls of the source. Unless noted, the call rests on the fitted dose curve.

Key:
[1] = Confirmatory qHTS to identify inhibitors of SARS-CoV-2 cell entry (AID 1645844); further: potency means the concentration at half of the fitted maximal effect; nearly all actives have a fitted effect of over 45% in size
Outline: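 HEK293-ACE2 cells were pretreated 1 h with compound, then infected with MLV-based pseudoparticles bearing C-terminally truncated Wuhan-Hu-1 spike for 48 h at 37C; luciferase luminescence normalized to spike PP and bald PP wells.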

[2] = Cytotoxicity counterscreen for inhibitors of SARS-CoV-2 cell entry (AID 1645845); further: nearly all actives have a fitted effect of over 50% in size
Outline: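 HEK293-ACE2 cells (Expi293F stably expressing human ACE2) seeded overnight, then compound for 1 h plus 48 h at 37C. Viability as ATP content by luminescence; normalized to wells with cells and media-only wells.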

[3] = Primary qHTS to identify inhibitors of SARS-CoV-2 cell entry (AID 1645846); conditions: activity change, negative = inhibition: at 57.1 µM (top of the series) unless noted; further: nearly all actives have a fitted effect of over 45% in size
Outline: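 Data are normalized to wells receiving SARS-CoV-2-S pseudoparticles and those given bald particles. Entry signal was luciferase luminescence in stable hACE2 Expi293F cells, 48 hr post-infection, after 1 hr compound pretreatment.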

[4] = VSVG counterscreen qHTS to identify inhibitors of SARS-CoV-2 cell entry (AID 1645847); further: potency means the concentration at half of the fitted maximal effect; nearly all actives have a fitted effect of over 65% in size
Outline: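 Counterscreen using VSV-G (not spike) pseudotyped MLV particles on ACE2-expressing Expi293F cells after 1 h compound preincubation; infection ran 48 h at 37 °C. Data normalized to VSV-G PP and bald-PP wells.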

[5] = target: Calcium and integrin-binding protein 1 (Homo sapiens) (UniProt Q99828); assay: Primary qHTS for Identification of Calcium Integrin Binding Protein 1 (CIB1) Competitor (AID 1508620; active means well fitted curve in the direction sought with a large enough effect; an effect the other way counts as inactive or inconclusive;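 further: GST tagged CIB1 binding a fluorescein labelled alphaIIb integrin peptide tracer; top concentration of the series differs between compounds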)
Outline: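 Fluorescence polarization competition: GST-tagged CIB1 (1 uM final) preincubated with compound 15 min at room temperature, then FITC-labelled alphaIIb peptide (100 nM final) added. After 15 min at room temperature, polarization read at Ex 480/Em 540.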

[6] = Primary qHTS for small molecule stabilizers of the endoplasmic reticulum resident proteome: Secreted ER Calcium Modulated Protein (SERCaMP) assay (AID 1508630; active means well fitted curve in the direction sought with a large enough effect; an effect the other way counts as inactive or inconclusive)
Outline: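 GLuc-SERCaMP-expressing SH-SY5Y cells, pretreated 16 h with compound, are challenged with thapsigargin to empty ER calcium stores; after 4 h, coelenterazine is added directly to the medium and luminescence is imaged.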

[7] = target: Cytochrome P450 2D6 (Homo sapiens) (UniProt P10635); assay: Cytochrome P450 family 2 subfamily D member 6 (CYP2D6) small molecule antagonists: luciferase biochemical (cell-free) qHTS assay (AID 1645840; active means well fitted curve in the direction sought with a large enough effect in the repeat runs; an effect the other way counts as inactive or inconclusive; further: nearly all actives have a fitted effect of over 55% in size)
Outline: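 P450-Glo luminescent screen: recombinant CYP2D6 enzyme–proluciferin substrate mix preincubated with compound 10 min at room temperature, then NADPH regeneration added for 1 h at room temperature. Detection reagent added for 20 min; luciferin light read as relative luminescence units.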

[8] = target: Cytochrome P450 2C9 (Homo sapiens) (UniProt P11712); assay: Cytochrome P450 family 2 subfamily C member 9 (CYP2C9) small molecule antagonists: luciferase biochemical (cell-free) qHTS assay (AID 1645842; active means well fitted curve in the direction sought with a large enough effect in the repeat runs; an effect the other way counts as inactive or inconclusive; further: potency means the concentration at half of the fitted maximal effect; nearly all actives have a fitted effect of over 55% in size)
Outline: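 Luminescence, after 20 min with luciferin detection reagent, reflected CYP2C9 turnover during a 1 h NADPH-driven reaction at 37C. Enzyme-substrate mix contained 0.4% bovine serum albumin and was preincubated with compound 10 min at room temperature.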

Chain of Calcium and integrin-binding protein 1 (Homo sapiens) (Q99828 whole entry, looked up): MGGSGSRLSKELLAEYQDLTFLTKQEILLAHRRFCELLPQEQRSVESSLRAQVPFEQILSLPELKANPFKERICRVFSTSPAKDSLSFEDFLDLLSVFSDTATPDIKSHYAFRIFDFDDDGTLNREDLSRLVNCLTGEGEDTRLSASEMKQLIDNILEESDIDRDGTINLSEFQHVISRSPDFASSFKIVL
Chain of Cytochrome P450 2C9 (Homo sapiens) (P11712 whole entry, looked up): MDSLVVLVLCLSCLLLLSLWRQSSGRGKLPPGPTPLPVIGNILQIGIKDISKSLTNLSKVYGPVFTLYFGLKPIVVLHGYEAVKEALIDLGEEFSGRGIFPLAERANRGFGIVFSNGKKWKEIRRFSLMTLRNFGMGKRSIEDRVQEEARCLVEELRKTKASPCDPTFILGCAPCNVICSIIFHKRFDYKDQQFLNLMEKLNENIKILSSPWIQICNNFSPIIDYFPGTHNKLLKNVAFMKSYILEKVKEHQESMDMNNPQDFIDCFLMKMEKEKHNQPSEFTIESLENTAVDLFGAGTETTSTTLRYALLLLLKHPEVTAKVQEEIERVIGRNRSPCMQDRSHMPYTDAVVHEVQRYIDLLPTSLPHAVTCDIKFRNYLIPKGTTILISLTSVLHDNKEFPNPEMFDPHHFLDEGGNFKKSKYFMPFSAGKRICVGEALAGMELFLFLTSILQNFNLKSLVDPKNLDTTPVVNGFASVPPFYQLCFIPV
Chain of Cytochrome P450 2D6 (Homo sapiens) (P10635 whole entry, looked up): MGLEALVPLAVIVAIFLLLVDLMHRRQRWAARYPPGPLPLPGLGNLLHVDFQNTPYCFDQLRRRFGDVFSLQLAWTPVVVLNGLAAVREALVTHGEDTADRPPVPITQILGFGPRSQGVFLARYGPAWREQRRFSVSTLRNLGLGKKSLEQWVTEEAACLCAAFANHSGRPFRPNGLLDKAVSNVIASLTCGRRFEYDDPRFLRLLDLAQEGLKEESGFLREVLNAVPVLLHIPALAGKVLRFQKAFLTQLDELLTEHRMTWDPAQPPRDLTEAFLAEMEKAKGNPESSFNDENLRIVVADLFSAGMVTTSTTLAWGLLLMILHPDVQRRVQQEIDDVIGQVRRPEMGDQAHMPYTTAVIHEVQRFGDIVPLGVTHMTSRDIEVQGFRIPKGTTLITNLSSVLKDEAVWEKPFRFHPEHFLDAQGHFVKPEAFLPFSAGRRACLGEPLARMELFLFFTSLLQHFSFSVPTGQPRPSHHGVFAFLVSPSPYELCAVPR

## CC(=O)[C@]1(O)Cc2c(O)c3c(c(O)c2[C@@H](O[C@H]2C[C@H](N)[C@H](O)[C@H](C)O2)C1)C(=O)c1ccccc1C3=O
[1]
  Potency: 76.4 nM (active)
[2]
  Potency: inactive
[3]
  activity change, negative = inhibition: -91.2% and -93.3%
[4]
  Potency: 85.7 nM (active)

## CNC(=O)c1ccc(N2C(=S)N(c3ccc(C#N)c(C(F)(F)F)c3)C(=O)C23CCC3)cc1F
[5]
  Potency: inactive
[6]
  outcome: inactive
[7]
  Potency: inactive
[8]
  Potency: 16900 nM (active)

## CN(C)CCN(C)CCc1ccc(Cl)c(Cl)c1
[5]
  Potency: inactive
[6]
  outcome: inactive
[2]
  Potency: inactive

## N=C(N)c1ccc(OCCCCCOc2ccc(C(=N)N)cc2)cc1
[2]
  Potency: inactive
